Potency and viability change, negative = cytotoxic data for 40 compounds are collected here from PubChem BioAssay (Tox21).

Results filed as inconclusive are left out. Where a call stands in place of a potency, no number is given. Calls of active or inactive are those of the source. Calls come from the whole dose curve; as a rule, active = well fitted cell-killing curve with a large enough effect in the repeat runs; inconclusive = weak or mixed curves; inactive = flat fitted curve, though single readings scatter.
Potency is the fitted concentration of half-maximal effect.

The assay can be described thus: qHTS assay to identify small molecule antagonists of the estrogen related receptor (ERR) signaling pathway from Tox21 library - cell viability counter screen (AID 1224834). Note: nearly all actives have a fitted effect of over 30% in size. To be noted: ERR reporter cells viability, CellTiter-Fluor, 17.5 h; series mostly up to 92.4 µM. The source says:
National Center for Advancing Translational Sciences [NCATS]
NIH Chemical Genomics Center [NCGC]
U.S. Environmental Protection Agency [EPA]
National Institutes of Environmental Health Sciences [NIEHS]
National Toxicology Program [NTP]
U.S. Food and Drug Administration [FDA]
Estrogen related receptors (ERRs), the first orphan nuclear receptors discovered, play an important role in the control of cellular energy metabolism. ERRs are required for high-energy production in response to the environmental challenges. ERR-alpha was also identified as an adverse marker for breast cancer progression; ERR-alpha-positive tumors have a poor prognosis. To screen and to identify environmental compounds that perturb the ERR signaling pathways could provide valuable information for potential therapeutic or preventive measures in the treatment of metabolic disease. To differentiate true ERR antagonists or agonist from cytotoxic substances, the assay is multiplexed with cell viability assay.
Tox21 Assay Protocol Summary:
The ERR cells were dispensed at 2,000 cells/5 ul/well in 1536-well white plates using a Multidrop dispenser. After the assay plates were incubated at a 37 C/5% CO2 incubator for 6 hours, 23 nL of compounds dissolved in DMSO, positive and negative controls or DMSO only was transferred to the assay plate by a pin tool. The plates were incubated at 37 C for 17.5 hours. 1 ul/well of CellTiter-Fluor reagent was added into the assay plates using a Flying Reagent Dispenser. After 30-minute incubation at 37 C/5% CO2, the fluorescence intensity in the plates was measured using a ViewLux plate reader.
Consider `Cc1ncc(CO)c(C=O)c1O`, for which the Potency entry was “inactive”.
In the case of `CCCCCCCC#N`, the Potency entry is “inactive”.
Consider `O=C1[C@H]2CCCC[C@H]2C(=O)N1CCCCN1CCN(c2nsc3ccccc23)CC1`, for which the Potency was 29.8 µM (active).
For the compound `O=C1CCCCCCCCCCCC(=O)OCCO1`, the Potency result was “inactive”.
Regarding `Nc1cccc([N+](=O)[O-])c1`, the Potency entry is “inactive”.
As to `CC(CSC(=O)c1ccccc1)C(=O)N1C[C@@H](Sc2ccccc2)C[C@H]1C(=O)O` (stereo not given in full), the viability change, negative = cytotoxic was 7.27% [at 19 µM] (inactive).
In the case of `CC1(c2ccccc2)OC(C(=O)O)=CC1=O` (stereo not given), the Potency result was “inactive”.
In the case of `O=C(O)c1nc(Cl)c(Cl)c(Cl)c1Cl`, the Potency entry was “inactive”.
Consider `Nc1c(CC(=O)O)cccc1C(=O)c1ccc(Br)cc1`, for which the Potency entry was “inactive”.
For `O=C(Cl)c1cc(C(=O)Cl)cc(C(=O)Cl)c1`, the Potency entry is “inactive”.
Same read-out and setting: the value for `OC(CN1CCC(Cc2ccc(F)cc2)CC1)c1ccc(Cl)cc1` (stereo not given) was “inactive”; that for `C[N+]1(C)CCC(OC(=O)C(O)(c2ccccc2)C2CCCC2)C1` (stereo not given) was “inactive”.
`COc1ccc(C)cc1[N+](=O)[O-]`: the Potency entry was “inactive”.
Consider `Nc1ncn([C@H]2C[C@H](O)[C@@H](CO)O2)c(=O)n1`, for which the Potency entry is “inactive”.
On to `c1ccc(CNCCNCc2ccccc2)cc1`, for which the Potency entry was “inactive”.
The same measure, in the same setting: the value for `CCOC(=O)c1cccnc1` was “inactive”; that for `Cc1nn(C)c(Oc2ccccc2)c1/C=N/OCc1ccc(C(=O)OC(C)(C)C)cc1` was “inactive”.
On the same count and under the same terms, the value for `CC(C)=CCC/C(C)=C/CC/C(C)=C/CO` was “inactive”; that for `CCNc1cc(O)ccc1C` was “inactive”; that for `NCC(=O)CCC(=O)O` was “inactive”.
Consider `CC(=O)c1cccc([N+](=O)[O-])c1`, for which the Potency result was “inactive”.
Turning to `Nc1ccc([N+](=O)[O-])c(C(F)(F)F)c1`, the Potency entry is “inactive”.
In the case of `Cc1cc(N)c2cc(NC(=O)Nc3ccc4nc(C)cc(N)c4c3)ccc2n1`, the Potency result was “inactive”.
On the same count and under the same terms, under `O=[N+]([O-])c1ccc(NCCO)c(OCCO)c1` stands 30.7 µM (active); under `CCC(CC)Nc1ccc(C)c(C)c1`, “inactive”.
Consider `COC(C)(C)CCO`, for which the Potency entry is “inactive”.
Same read-out and setting: the value for `CCN(CC)c1ccc2c(-c3ccccc3C(=O)O)c3ccc(=[N+](CC)CC)cc-3oc2c1` was 7.7 µM (active).
As to `CC1=CCCC(C)(C)C12CCC(C)O2` (stereo not given), the Potency entry is “inactive”.
On to `O=C(CS)Nc1ccccc1`, for which the Potency entry is “inactive”.
Turning to `CC(C)CC(=O)C1C(=O)c2ccccc2C1=O`, the Potency is 38.6 µM (active).
As for `NC(N)=NCCC[C@H](N)C(=O)O`, the viability change, negative = cytotoxic is 3.84% [at 8.39 µM] (inactive).
For `CCC(C)O` (stereo not given), the Potency result was “inactive”.
`CC(C)O.CC(C)O.CCOC(=O)/C=C(\C)O.CCOC(=O)/C=C(\C)O.[Ti]`: the Potency result is “inactive”.
`CCn1cc(C(=O)O)c(=O)c2cnc(N3CCNCC3)nc21`: the Potency entry is “inactive”.
For `CCCCCCCC/C=C\CCCCCCCC(=O)OCC`, the Potency result was “inactive”.
In the case of `COCCCN1CCC(NC(=O)c2cc(Cl)c(N)c3c2OCC3)CC1`, the Potency result was “inactive”.
As to `CCCCC`, the Potency entry was “inactive”.
As to `CCCCCCc1ccc(-c2ccc(C#N)cc2)cc1`, the Potency entry was “inactive”.
In the case of `Cc1cccc(C)c1NC(=O)CN(CC(=O)O)CC(=O)O`, the Potency entry was “inactive”.
Take `O=C(O)C1(C(=O)O)CCC1.[NH2-].[NH2-].[Pt+2]`: the Potency entry was “inactive”.
